About 83,000 compounds went through this panel and 20% of them were active in at least one assay; those are over-represented in the sample as a whole.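 Testing used 96-well plates and a 48-hour single-concentration exposure. Example: -40 means 40% of the starting cells died.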 Calls of active or inactive are those of the source. Rule for the calls: active = growth percent below 10; inactive = the rest.
Columns and labels:
Experiment in all cases: NCI-60 one-dose screen, 48 h (100 = growth as untreated, 0 = no growth, -100 = all killed)
Details in all cases: 10 µM unless noted
HCT-15 colon = tested on: HCT-15 colon
HT29 colon = tested on: HT29 colon
SNB-19 CNS = tested on: SNB-19 CNS
U251 CNS = tested on: U251 CNS
PC-3 prostate = tested on: PC-3 prostate
SK-MEL-5 melanoma = tested on: SK-MEL-5 melanoma
UACC-62 melanoma = tested on: UACC-62 melanoma
LOX IMVI melanoma = tested on: LOX IMVI melanoma
SK-MEL-28 melanoma = tested on: SK-MEL-28 melanoma

SMILES | growth (HCT-15 colon) | growth (HT29 colon) | growth (SNB-19 CNS) | growth (U251 CNS) | growth (PC-3 prostate) | growth (SK-MEL-5 melanoma) | growth (UACC-62 melanoma) | growth (LOX IMVI melanoma) | growth (SK-MEL-28 melanoma)
OC(c1ccccc1)(c1ccccc1)c1ccccc1-c1ccccc1 | 90.7% (inactive) | 73.4% (inactive) | 94% (inactive) | 92.8% (inactive) | 86% (inactive) | 96.4% (inactive) | 79.2% (inactive) | 87.2% (inactive) | 109% (inactive)
CCN1C(=O)N(CC)C2C1NN=C1SCC(=O)N12 (stereo not drawn) | 82% (inactive) | 59.5% (inactive) | 97% (inactive) | 107% (inactive) | 94% (inactive) | 101% (inactive) | 85.8% (inactive) | 107% (inactive) | 96.6% (inactive)
O=C(CSc1nc2ccc([N+](=O)[O-])cc2[nH]1)Nc1cccc([N+](=O)[O-])c1 | 54.4% (inactive) | 57.6% (inactive) | 64.2% (inactive) | 41.5% (inactive) | 44.8% (inactive) | 19.7% (inactive) | 21.1% (inactive) | 57.8% (inactive) | 
CCCCSCC(=O)c1ccccc1 | 104% (inactive) | 92.2% (inactive) | 98.1% (inactive) | 97.3% (inactive) | 81.5% (inactive) | 102% (inactive) | 102% (inactive) | 101% (inactive) | 108% (inactive)
COCCCOc1cc(C[C@@H](C[C@H](N)[C@@H](O)C[C@H](C(=O)NCC(C)(C)C(N)=O)C(C)C)C(C)C)ccc1OC | 111% (inactive) | 106% (inactive) | 106% (inactive) | 98.7% (inactive) | 90.7% (inactive) | 106% (inactive) | 102% (inactive) | 95% (inactive) | 104% (inactive)
CCCCc1oc2ccccc2c1C(=O)c1ccc(O)cc1 | 81.6% (inactive) | 103% (inactive) | 91.1% (inactive) | 85.8% (inactive) | 73% (inactive) | 82.6% (inactive) | 69.1% (inactive) | 82.7% (inactive) | 116% (inactive)
Cc1ccc(-c2nc(C(Cl)Cl)nc3cc(C)nn23)cc1 | -2.36% (active) | 3.2% (active) | 25.1% (inactive) | 4.27% (active) | 44.9% (inactive) | 44.8% (inactive) | 59.5% (inactive) | 52% (inactive) | 38.4% (inactive)
CCn1cc(C2=C(c3cn(C)c4ncccc34)C(=O)NC2=O)c2cccnc21 | 67.6% (inactive) | 72.4% (inactive) | 87.7% (inactive) | 76.7% (inactive) | 66% (inactive) | 86.3% (inactive) | 70% (inactive) | 66.5% (inactive) | 90.7% (inactive)
CCCCCSB(SCCCCC)c1ccccc1 | 96.8% (inactive) | 96.4% (inactive) | 96.6% (inactive) | 99.7% (inactive) | 97.2% (inactive) | 105% (inactive) |  | 96.8% (inactive) | 110% (inactive)
CC(C)CCC[C@@H](C)C1CCC2C3CCC4=C/C(=N/OCCN(C)C)CC[C@]4(C)C3CC[C@@]21C (stereo partly drawn) | 98.3% (inactive) | 78.7% (inactive) | 86.5% (inactive) | 79.2% (inactive) | 57.1% (inactive) | 99.3% (inactive) | 84.9% (inactive) | 57.8% (inactive) | 101% (inactive)
O=C(/C=C/C12c3ccccc3C(c3ccccc31)C1C(=O)NC(=O)C12)c1ccc(F)cc1 (stereo not drawn) | -10.6% (active) | -3.81% (active) | 10.6% (inactive) | -44.4% (active) | 8.91% (active) | 10.8% (inactive) | -55.6% (active) | -53.9% (active) | 6.45% (active)
CC[C@H](CC[C@@H](C)[C@H]1CC[C@H]2[C@@H]3CC[C@@H]4CC(=O)/C(=C\c5ccncc5)C[C@]4(C)[C@H]3CC[C@]12C)C(C)C | 102% (inactive) | 103% (inactive) | 99.2% (inactive) | 96.3% (inactive) | 92.6% (inactive) | 100% (inactive) | 94.5% (inactive) | 95.7% (inactive) | 107% (inactive)
Cc1ccc(-c2cc(C(=O)N3N=C(c4ccc(N)cc4)CC3c3ccc(Cl)cc3)c3ccccc3n2)cc1 (stereo not drawn) | 30.2% (inactive) | -1.84% (active) | 42.1% (inactive) | 22.5% (inactive) | 15.4% (inactive) | 12.4% (inactive) | 39.2% (inactive) | 37.2% (inactive) | 72.6% (inactive)
c1ccc(CNc2ccc3nc(CCC4CCCCC4)[nH]c3c2)cc1 | 26.8% (inactive) | 13.8% (inactive) | 80.4% (inactive) | 63.6% (inactive) | 62.5% (inactive) | 43.2% (inactive) | 59.6% (inactive) | 79.4% (inactive) | 80% (inactive)
COc1ccc(-c2cn(-c3ccc(Cl)cc3)c(SCC(=O)c3ccc([N+](=O)[O-])cc3)n2)cc1 | 92.7% (inactive) | 89.6% (inactive) | 52.3% (inactive) | 60.6% (inactive) | 73.7% (inactive) | 88.2% (inactive) | 68.7% (inactive) | 89.1% (inactive) | 95.8% (inactive)
c1ccc(CCc2ccccc2-c2cc(-c3ccccc3)on2)cc1 | 83.6% (inactive) | 68.2% (inactive) | 90.3% (inactive) | 95.3% (inactive) | 89.1% (inactive) | 78.9% (inactive) | 71.1% (inactive) | 92.2% (inactive) | 93.9% (inactive)
O=C(CN1C(=O)/C(=C/c2ccco2)SC1=S)NCCc1c[nH]c2ccc(F)cc12 | 101% (inactive) | 112% (inactive) | 102% (inactive) | 103% (inactive) | 94% (inactive) | 99.6% (inactive) | 87.8% (inactive) | 96.9% (inactive) | 112% (inactive)
COC(=O)c1nc(-c2ccccc2)oc1S(=O)(=O)N1CCC(C(N)=O)CC1 | 42.8% (inactive) | 32.9% (inactive) | 93.3% (inactive) | 88.6% (inactive) | 62.7% (inactive) |  | 79.6% (inactive) | 63.7% (inactive) | 63.4% (inactive)
CN(C)c1ccc(-c2cc(-c3ccc(Nc4nc(Nc5ccc(Cl)cc5)nc(Nc5ccc(Cl)cc5)n4)cc3)nc(N)c2C#N)cc1 | 75.9% (inactive) | 80.3% (inactive) | 97.8% (inactive) | 63.3% (inactive) | 57.7% (inactive) | 66.7% (inactive) | 91% (inactive) | 72.7% (inactive) | 88.7% (inactive)

From PubChem BioAssay (NCI)
